Activity calls are given as the source filed them. No rule for the calls is given here. Where only a bound is given, the exact number is not on record here.
Potency is read from the fitted curve at half-maximal effect.

The test system of this test is HIV-1 nucleocapsid protein NCp7 (binding to TG oligonucleotide). Briefly: HIV Nucleocapsid (AID 346).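 Also: potency is for inhibitors that block NC binding and lower polarization.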 As to conditions: HIV-1 NC / fluorescein-TGTGTGTG probe, fluorescence polarization. In outline:
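NCp7 100 nM + fluorescein TG4xF 10 nM; Hepes pH 7.5/250mM NaCl/1uM ZnCl2/0.004% PEG 20000; 1 hr RT; FP, 45 s exposure; oligo-only wells as negative control.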
On to `N#Cc1ccc(CN2CC3(CCN(C(=O)c4cnccn4)CC3)C2)cc1`, for which the Potency was > 20 µM (inactive).

Consider `CCNc1ncc2nc(-c3cn(C)c4ccccc34)c(=O)n(CCC#N)c2n1`, for which the Potency was > 20 µM (inactive).

For `CN1CCN(c2ncc3nc(-c4cccs4)c(=O)n(CCC#N)c3n2)CC1`, the Potency is 15.3 µM (inactive).

With `N#Cc1cccc(-c2nc(Nc3ccccc3)c3ccccc3n2)c1`, the Potency was > 20 µM (inactive).

With `CN(C)C(=O)c1ccc(-c2nc(-n3ccnc3)c3ccccc3n2)cc1`, the Potency is > 20 µM (inactive).

As for `O=C(Nc1cccc(F)c1)N1CC[C@@]2(CCCNC2)C1`, the Potency is > 20 µM (inactive).

Turning to `COc1ccc(-n2c(=O)c(-c3ccccc3)nc3cnc(N4CCNCC4)nc32)cc1`, the Potency was > 20 µM (inactive).

As for `Cn1cccc1C(=O)N1CCC[C@@]2(CCN(C(c3ccccc3)c3ccccc3)C2)C1`, the Potency is > 20 µM (inactive).

`N#Cc1cccc(NC(=O)N2CCCC3(CCN(C(=O)c4cccc(F)c4)CC3)C2)c1`: the Potency is > 20 µM (inactive).

As for `COc1ccccc1-c1ccc2ncnc(NC3CC3)c2c1`, the Potency was > 20 µM (inactive).

Take `CN(C)c1ncc2nc(-c3cccs3)c(=O)n(C[C@H]3CCCO3)c2n1`: the Potency was > 20 µM (inactive).

On to `CS(=O)(=O)N1CCC[C@@]2(CCN(c3ccccn3)C2)C1`, for which the Potency is > 20 µM (inactive).

Turning to `CN(C)Cc1ccccc1-c1ccc2ncnc(NCc3ccccc3)c2c1`, the Potency is > 20 µM (inactive).

For the compound `COc1cccc(Nc2ncc3nc(C)c(=O)n(C4CC4)c3n2)c1`, the Potency is > 20 µM (inactive).

With `O=C(c1ccco1)N1CCC2(CC1)CCN(c1ccccc1)CC2`, the Potency was > 20 µM (inactive).

With `COc1ncc2nc(-c3cc(F)cc(F)c3)c(=O)n(CCC#N)c2n1`, the Potency is > 20 µM (inactive).

Regarding `c1cncc(CNc2nc(-c3ccc4c(c3)OCO4)nc3ccccc23)c1`, the Potency is > 20 µM (inactive).

On to `CN1CCN(c2ncc3nc(-c4cc(F)cc(F)c4)c(=O)n(CCC#N)c3n2)CC1`, for which the Potency is > 20 µM (inactive).

For `COC(=O)N1CCC2(CCCN(Cc3ccccc3OC)C2)CC1`, the Potency was > 20 µM (inactive).

With `CS(=O)(=O)N1CCC2(CCCN(C(=O)Nc3cccc(C#N)c3)C2)CC1`, the Potency is > 20 µM (inactive).

For `COCCn1c(=O)cnc2cnc(OC)nc21`, the Potency is > 20 µM (inactive).

As to `O=c1c(-c2ccc(F)cc2)nc2cnc(N3CCOCC3)nc2n1C1CC1`, the Potency is > 20 µM (inactive).

For `O=C(Oc1ccccc1)N1CCC2(CC1)CCN(c1ccncc1)CC2`, the Potency was > 20 µM (inactive).

As for `Cc1nc2cnc(OCc3ccccc3)nc2n(CCC#N)c1=O`, the Potency is > 20 µM (inactive).

Turning to `O=C(c1cnccn1)N1CCC[C@@]2(CCN(c3ncccn3)C2)C1`, the Potency was > 20 µM (inactive).

The record behind these values is PubChem BioAssay (NCATS).
